Laboratory results: PubChem BioAssay (EPA / NIEHS)
“And” between values parts separate entries of the source, which are not always exact repeats. Identical values can stand only once. Records with an inconclusive call do not appear. A structure can be active in one record and inactive in another. The source made the active and inactive calls. Rule for the calls, unless noted: active = hit-call score of the fitted dose curve at least 0.9, where 1 is the maximum; inactive = score below 0.9.

Legend:
[1] = ATG_PBREM_CIS: Attagene CIS-FACTORIAL HepG2 Assay for human Phenobarbital-responsive Enhancer Module (PBREM) (AID 2282955); conditions: HepG2 PBREM cis-reporter, Attagene multiplexed transcription; actives raise or lower the signal
Procedure, shortened: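 After a 24 h incubation with test chemical, transfected HepG2 cells yield total RNA; reporter-specific RT-PCR products are fluorescently labelled, HpaI-digested and resolved by capillary electrophoresis against ROX size standards.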

[2] = target: Paired box protein Pax-6 (Homo sapiens) (UniProt P26367); assay: ATG_Pax6_CIS: Attagene CIS-FACTORIAL HepG2 Assay for human Paired Box 6 (PAX6) (AID 2282956); conditions: HepG2 CIS-FACTORIAL PAX6 reporter transcription, RNA readout; actives raise or lower the signal
Procedure, shortened: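 Read-out is reporter transcript level, measured by RT-PCR with fluorescent primer extension and capillary electrophoresis after 24 h dosing of transfected HepG2 cells. Activity in either direction fitted relative to DMSO control.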

[3] = ATG_PXRE_CIS: Attagene CIS-FACTORIAL HepG2 Assay for human Pregnane X Receptor Element (PXRE) (AID 2282957); conditions: HepG2 Attagene CIS-FACTORIAL PXRE reporter, mRNA; actives raise or lower the signal
Procedure, shortened: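 Bidirectional activity, baselined to DMSO, derived from reporter mRNA fluorescence (RT-PCR plus capillary electrophoresis) in HepG2 cells bearing cis-promoter reporter units, 24 h exposure.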

[4] = ATG_PPRE_CIS: Attagene CIS-FACTORIAL HepG2 Assay for human Peroxisome Proliferator-activated Response Element (PPRE) (AID 2282958); conditions: HepG2 PPRE cis-element reporter, Attagene transcription factor profiling; actives raise or lower the signal
Procedure, shortened: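 Multiplexed reporter transcription units under cis-regulatory promoters were transfected into HepG2 cells to capture endogenous factor activity. A 24 h incubation preceded RNA isolation and fluorescent RT-PCR fragment analysis.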

[5] = ATG_RORE_CIS: Attagene CIS-FACTORIAL HepG2 Assay for human RAR-related Orphan Receptor Element (RORE) (AID 2282959); conditions: HepG2 Attagene cis-factorial RORE reporter, mRNA; actives raise or lower the signal
Procedure, shortened: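 Fluorescence intensity of reporter-specific cDNA fragments, separated by capillary electrophoresis, gives the signal. Source: HepG2 liver cells transiently transfected with cis-element reporters and exposed 24 h; DMSO-normalized bidirectional fit.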

[6] = ATG_Sox_CIS: Attagene CIS-FACTORIAL HepG2 Assay for human SRY-box transcription factor (SOX) (AID 2282960); conditions: HepG2 Attagene cis-factorial SOX reporter, mRNA; actives raise or lower the signal
Procedure, shortened: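 After 24 h of chemical treatment, transfected HepG2 reporter cells are lysed for total RNA. Transcript levels come from RT-PCR with labelled primer extension and capillary electrophoresis, analysed bidirectionally versus DMSO.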

[7] = target: Transcription factor Sp1 (Homo sapiens) (UniProt P08047); assay: ATG_Sp1_CIS: Attagene CIS-FACTORIAL HepG2 Assay for human Specificity Protein 1 (Sp1) (AID 2282961); conditions: HepG2 Sp1 cis-reporter transcription, actives raise or lower the signal
Procedure, shortened: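 Sp1-driven reporter mRNA, read as capillary electrophoresis fluorescence after RT-PCR, in transiently transfected HepG2 cells dosed for 24 h; signal change in either direction relative to DMSO.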

[8] = ATG_SREBP_CIS: Attagene CIS-FACTORIAL HepG2 Assay for human Sterol Regulatory Element Binding (SREBP) (AID 2282962); conditions: HepG2 Attagene cis-factorial SREBP reporter, mRNA; actives raise or lower the signal
Procedure, shortened: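 Endogenous SREBP activity read as cis-element-driven reporter transcript in transiently transfected HepG2, 24 h post-dosing; quantified via RT-PCR plus capillary electrophoresis of fluorescent fragments. Gain or loss of signal fitted relative to DMSO baseline.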

[9] = target: Signal transducer and activator of transcription 3 (Homo sapiens) (UniProt P40763); assay: ATG_STAT3_CIS: Attagene CIS-FACTORIAL HepG2 Assay for human Signal Transducer and Activator of Transcription 3 (STAT3) (AID 2282963); conditions: HepG2, Attagene cis-factorial STAT3 reporter transcription; actives raise or lower the signal
Procedure, shortened: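 Fluorescence intensity of 6-FAM-labelled reporter fragments, separated by capillary electrophoresis after RT-PCR, gave the signal. Cells were HepG2 transfected with cis-element reporter units and treated 24 h; fitting was bidirectional relative to DMSO.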

[10] = ATG_TA_CIS: Attagene CIS-FACTORIAL HepG2 Assay for human TA Basal Promoter (AID 2282964); conditions: HepG2 Attagene CIS-factorial TA basal promoter reporter; actives raise or lower the signal
Procedure, shortened: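 HepG2 cells transiently transfected with multiple reporter units under cis promoter elements, reporting endogenous transcription factor activity; this endpoint tracks the TA basal promoter as background control. Reporter mRNA after 24 h dosing measured by RT-PCR/capillary electrophoresis; bidirectional fits versus DMSO.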

[11] = ATG_TCF_b_cat_CIS: Attagene CIS-FACTORIAL HepG2 Assay for human T-Cell-Factor with beta-catenin (TCF/b-cat) (AID 2282965); conditions: HepG2 TCF/beta-catenin cis-reporter transcription, actives raise or lower the signal
Procedure, shortened: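 HepG2 cells transiently transfected with cis-promoter-driven multiplexed reporter units; reporter mRNA measured 24 h after dosing by RT-PCR, FAM labelling, HpaI digestion and capillary electrophoresis. Bidirectional fitting relative to DMSO baseline.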

[12] = ATG_TAL_CIS: Attagene CIS-FACTORIAL HepG2 Assay for human TAL Basal Promoter (AID 2282966); conditions: HepG2 Attagene cis-factorial TAL promoter reporter; actives raise or lower the signal;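 note: background control endpoint measuring basal TAL promoter reporter mRNA not a specific factor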
Procedure, shortened: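 Human hepatoma HepG2 cells, transfected with promoter-regulated reporter units, were treated 24 h. Reporter transcript levels, measured through RT-PCR and capillary electrophoresis, were fitted for gain or loss relative to DMSO.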

[13] = ATG_TGFb_CIS: Attagene CIS-FACTORIAL HepG2 Assay for human Transforming Growth Factor (TGF) (AID 2282967); conditions: HepG2 Attagene CIS TGFb reporter, mRNA transcription; actives raise or lower the signal
Procedure, shortened: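 HepG2 cells transiently transfected with cis-promoter-driven multiple reporter units measure endogenous TF activity; reporter mRNA quantified at 24 h by RT-PCR, FAM labeling, HpaI digestion and capillary electrophoresis. Bidirectional fit vs DMSO.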

[14] = ATG_VDRE_CIS: Attagene CIS-FACTORIAL HepG2 Assay for human Vitamin D Receptor Element (VDRE) (AID 2282968); conditions: HepG2 VDRE cis-reporter transcription, actives raise or lower the signal
Procedure, shortened: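 Compounds were applied for 24 h to HepG2 cells transfected with promoter-regulated reporter units. Total RNA was reverse-transcribed, and reporter amplicons were fluorescently labelled and sized by capillary electrophoresis.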

[15] = target: Nuclear receptor subfamily 1 group I member 3 (Homo sapiens) (UniProt Q14994); assay: ATG_CAR_TRANS: Attagene TRANS-FACTORIAL HepG2 Assay for human Constitutive Androstane Receptor (CAR) (AID 2282969; active = hit-call score of the fitted dose curve at least 0.9, where 1 is the maximum;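 note: activators raise reporter mRNA above DMSO so AC50 marks induction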); conditions: HepG2 Attagene TRANS-FACTORIAL CAR reporter
Procedure, shortened: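 Transiently transfected HepG2, multiplex TRANS reporters (CAR-Gal4 chimera driving GAL4-UAS reporter). 24 h dosing. Readout: reporter transcript by RT-PCR + capillary electrophoresis, fluorescence intensity; positive direction vs DMSO.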

[16] = target: Estrogen receptor (Homo sapiens) (UniProt P03372); assay: ATG_ERa_TRANS: Attagene TRANS-FACTORIAL HepG2 Assay for human Estrogen Receptor alpha (ERa) (AID 2282970; active = hit-call score of the fitted dose curve at least 0.9, where 1 is the maximum); conditions: HepG2 Attagene TRANS ERa GAL4 reporter, mRNA
Procedure, shortened: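 Signal derives from fluorescence of labelled reporter PCR fragments separated by capillary electrophoresis. HepG2 cells transiently carrying multiple GAL4-UAS reporter units were treated 24 hours, and induction above DMSO baseline was fitted as activity.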

[17] = target: Steroid hormone receptor ERR1 (Homo sapiens) (UniProt P11474); assay: ATG_ERRa_TRANS: Attagene TRANS-FACTORIAL HepG2 Assay for human Estrogen-Related Receptor alpha (ERRa) (AID 2282971; active = hit-call score of the fitted dose curve at least 0.9, where 1 is the maximum); conditions: HepG2 Attagene TRANS reporter, ERRa transactivation
Procedure, shortened: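 Signal gain relative to DMSO for an ERRa-Gal4 chimeric receptor, read as reporter mRNA by RT-PCR/capillary electrophoresis. Human HepG2 liver cells, transient multiplex reporter transfection, 24 h chemical exposure.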

[18] = target: X-box-binding protein 1 (Homo sapiens) (UniProt P17861); assay: ATG_Xbp1_CIS: Attagene CIS-FACTORIAL HepG2 Assay for human X-box Binding Protein 1 (XBP1) (AID 2282972); conditions: HepG2 XBP1 cis-element reporter, Attagene multiplex; actives raise or lower the signal
Procedure, shortened: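 Reporter transcripts were quantified by RT-PCR with fluorescent primer extension and capillary electrophoresis after 24 h chemical exposure. Cells: transiently transfected HepG2 carrying cis-regulated reporter constructs; data fitted bidirectionally relative to DMSO.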

[19] = ATG_GAL4_TRANS: Attagene TRANS-FACTORIAL HepG2 Assay for GAL4 (Internal Marker) (AID 2282976; active = hit-call score of the fitted dose curve at least 0.9, where 1 is the maximum); conditions: HepG2 Attagene TRANS GAL4 internal marker reporter
Procedure, shortened: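 Liver HepG2 line bearing multiplexed GAL4-UAS reporter constructs; 24 h chemical treatment. Transcripts were quantified as fluorescent fragments on capillary electrophoresis after RT-PCR and HpaI cut, with activity fitted upward from DMSO.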

[20] = ATG_M_19_TRANS: Attagene TRANS-FACTORIAL HepG2 Assay for M19 Transcription Factor (Internal Marker) (AID 2282974; active = hit-call score of the fitted dose curve at least 0.9, where 1 is the maximum); conditions: HepG2 Attagene TRANS-FACTORIAL M19 internal marker reporter
Procedure, shortened: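 Measured here: internal-marker reporter transcript from HepG2 cells transfected with MRTUs, harvested at 24 h. cDNA PCR products were 6-FAM labelled by primer extension, cut with HpaI for 2 h at 37 C, and resolved by CE.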

Measured: AC50

Sequence of X-box-binding protein 1 (Homo sapiens) (P17861 whole entry, looked up): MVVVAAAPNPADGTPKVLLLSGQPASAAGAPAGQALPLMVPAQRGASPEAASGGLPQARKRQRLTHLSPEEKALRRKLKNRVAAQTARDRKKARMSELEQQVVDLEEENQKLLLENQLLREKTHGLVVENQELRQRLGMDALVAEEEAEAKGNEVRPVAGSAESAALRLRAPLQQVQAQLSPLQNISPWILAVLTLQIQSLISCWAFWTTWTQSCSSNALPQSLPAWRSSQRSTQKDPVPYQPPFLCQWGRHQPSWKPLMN
Sequence of Nuclear receptor subfamily 1 group I member 3 (Homo sapiens) (Q14994 whole entry, looked up, the tested form may be a part): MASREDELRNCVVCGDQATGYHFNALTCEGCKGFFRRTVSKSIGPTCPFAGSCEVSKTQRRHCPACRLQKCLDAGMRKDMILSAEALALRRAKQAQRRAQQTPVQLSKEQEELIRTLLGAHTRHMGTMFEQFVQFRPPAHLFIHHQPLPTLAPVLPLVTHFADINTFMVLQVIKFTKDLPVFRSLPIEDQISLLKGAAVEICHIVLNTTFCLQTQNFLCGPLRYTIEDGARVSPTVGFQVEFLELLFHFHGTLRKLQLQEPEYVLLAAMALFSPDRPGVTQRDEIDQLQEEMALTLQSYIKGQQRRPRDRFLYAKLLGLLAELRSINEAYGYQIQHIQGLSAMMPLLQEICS
Sequence of Signal transducer and activator of transcription 3 (Homo sapiens) (P40763 whole entry, looked up, the tested form may be a part): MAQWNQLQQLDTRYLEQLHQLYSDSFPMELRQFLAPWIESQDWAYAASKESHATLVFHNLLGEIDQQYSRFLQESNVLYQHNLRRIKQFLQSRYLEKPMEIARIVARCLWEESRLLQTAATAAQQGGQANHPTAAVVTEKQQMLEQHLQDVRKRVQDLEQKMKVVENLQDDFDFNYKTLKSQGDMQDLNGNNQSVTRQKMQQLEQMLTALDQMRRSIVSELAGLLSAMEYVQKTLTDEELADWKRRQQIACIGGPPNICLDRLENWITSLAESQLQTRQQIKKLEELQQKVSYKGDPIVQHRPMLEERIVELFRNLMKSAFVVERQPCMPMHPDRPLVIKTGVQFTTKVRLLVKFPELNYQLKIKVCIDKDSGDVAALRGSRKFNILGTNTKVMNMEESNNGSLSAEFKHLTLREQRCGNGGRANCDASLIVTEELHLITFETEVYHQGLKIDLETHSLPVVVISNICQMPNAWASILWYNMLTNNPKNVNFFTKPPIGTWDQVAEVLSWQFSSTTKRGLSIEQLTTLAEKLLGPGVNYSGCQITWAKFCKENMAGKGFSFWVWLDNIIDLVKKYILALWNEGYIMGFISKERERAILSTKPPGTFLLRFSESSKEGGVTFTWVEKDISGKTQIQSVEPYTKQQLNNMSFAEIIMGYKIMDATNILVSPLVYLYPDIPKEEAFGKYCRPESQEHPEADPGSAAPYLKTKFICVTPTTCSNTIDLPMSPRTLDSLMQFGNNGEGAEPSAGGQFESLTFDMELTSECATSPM
Sequence of Transcription factor Sp1 (Homo sapiens) (P08047 whole entry, looked up): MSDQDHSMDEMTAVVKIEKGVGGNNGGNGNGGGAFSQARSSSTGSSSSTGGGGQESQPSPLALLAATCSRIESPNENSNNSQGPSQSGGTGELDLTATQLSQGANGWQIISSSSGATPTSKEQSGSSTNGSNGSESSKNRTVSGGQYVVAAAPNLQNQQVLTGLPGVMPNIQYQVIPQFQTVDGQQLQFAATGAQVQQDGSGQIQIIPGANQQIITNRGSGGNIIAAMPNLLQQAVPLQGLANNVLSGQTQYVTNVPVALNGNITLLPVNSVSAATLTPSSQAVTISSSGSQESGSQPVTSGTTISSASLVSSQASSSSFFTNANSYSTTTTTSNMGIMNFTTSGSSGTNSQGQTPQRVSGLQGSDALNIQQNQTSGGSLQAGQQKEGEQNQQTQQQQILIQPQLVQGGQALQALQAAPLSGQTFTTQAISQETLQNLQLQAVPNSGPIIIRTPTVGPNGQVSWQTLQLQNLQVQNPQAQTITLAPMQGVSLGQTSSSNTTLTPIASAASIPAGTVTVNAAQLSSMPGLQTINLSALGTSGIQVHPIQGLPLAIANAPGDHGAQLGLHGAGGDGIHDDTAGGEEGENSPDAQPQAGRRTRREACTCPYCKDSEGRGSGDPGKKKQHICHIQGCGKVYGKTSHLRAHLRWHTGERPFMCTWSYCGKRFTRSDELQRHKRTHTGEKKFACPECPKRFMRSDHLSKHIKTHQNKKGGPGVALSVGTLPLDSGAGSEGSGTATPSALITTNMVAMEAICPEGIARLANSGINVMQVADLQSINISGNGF
Sequence of Paired box protein Pax-6 (Homo sapiens) (P26367 whole entry, looked up): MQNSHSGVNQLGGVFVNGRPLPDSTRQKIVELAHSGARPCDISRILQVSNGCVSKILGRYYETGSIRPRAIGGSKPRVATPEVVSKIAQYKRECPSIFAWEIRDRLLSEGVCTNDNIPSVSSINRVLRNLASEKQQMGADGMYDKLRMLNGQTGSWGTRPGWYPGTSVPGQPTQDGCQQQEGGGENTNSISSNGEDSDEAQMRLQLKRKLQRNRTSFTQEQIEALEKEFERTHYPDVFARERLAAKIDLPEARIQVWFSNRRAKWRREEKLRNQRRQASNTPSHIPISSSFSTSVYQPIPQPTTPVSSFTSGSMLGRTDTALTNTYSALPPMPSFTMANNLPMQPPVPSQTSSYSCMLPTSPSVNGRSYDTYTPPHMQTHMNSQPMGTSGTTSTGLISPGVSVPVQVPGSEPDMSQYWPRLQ
Sequence of Estrogen receptor (Homo sapiens) (P03372 whole entry, looked up, the tested form may be a part): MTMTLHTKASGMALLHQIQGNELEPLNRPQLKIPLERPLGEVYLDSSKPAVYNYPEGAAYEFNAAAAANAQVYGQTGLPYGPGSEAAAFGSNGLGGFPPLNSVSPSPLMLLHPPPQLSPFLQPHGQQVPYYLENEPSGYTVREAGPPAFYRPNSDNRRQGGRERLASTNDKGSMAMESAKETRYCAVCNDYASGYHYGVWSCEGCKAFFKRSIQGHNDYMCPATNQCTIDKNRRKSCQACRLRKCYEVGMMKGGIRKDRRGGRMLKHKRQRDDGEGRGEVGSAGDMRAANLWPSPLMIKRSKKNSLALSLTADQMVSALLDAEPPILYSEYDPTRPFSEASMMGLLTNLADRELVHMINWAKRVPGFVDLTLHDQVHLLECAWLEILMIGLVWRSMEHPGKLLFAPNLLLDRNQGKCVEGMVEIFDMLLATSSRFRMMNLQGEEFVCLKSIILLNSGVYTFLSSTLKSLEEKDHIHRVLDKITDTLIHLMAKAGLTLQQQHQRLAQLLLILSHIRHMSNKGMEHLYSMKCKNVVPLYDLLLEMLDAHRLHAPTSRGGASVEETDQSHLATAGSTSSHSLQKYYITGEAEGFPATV
Sequence of Steroid hormone receptor ERR1 (Homo sapiens) (P11474 whole entry, looked up, the tested form may be a part): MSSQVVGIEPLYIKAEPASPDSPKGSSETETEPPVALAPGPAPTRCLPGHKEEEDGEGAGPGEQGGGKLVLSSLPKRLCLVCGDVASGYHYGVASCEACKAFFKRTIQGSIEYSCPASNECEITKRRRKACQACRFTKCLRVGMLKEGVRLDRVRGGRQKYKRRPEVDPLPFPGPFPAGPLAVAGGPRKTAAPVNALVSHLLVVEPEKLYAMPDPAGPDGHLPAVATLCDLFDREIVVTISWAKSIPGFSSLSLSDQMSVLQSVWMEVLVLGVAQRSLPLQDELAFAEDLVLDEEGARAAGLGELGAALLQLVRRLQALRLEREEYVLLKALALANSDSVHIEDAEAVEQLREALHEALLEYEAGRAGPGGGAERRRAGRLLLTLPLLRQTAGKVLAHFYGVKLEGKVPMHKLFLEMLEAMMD

CCCCCCCCC(F)(F)C(F)(F)C(F)(F)C(F)(F)C(F)(F)C(F)(F)F
not listed: [20]
inactive: all other assays above

FC(F)(F)C(F)(F)C(F)(F)C(F)(F)C(F)(F)CCI
active: [3] 39.9 µM | [16] 41 µM
not listed: [19] | [20]
inactive: all other assays above

CC(=O)Nc1ccc(N=Nc2cc(C)ccc2O)cc1
active: [1] 49.4 µM | [3] 19.5 µM | [4] 39.6 µM | [13] 11.6 µM | [14] 13.6 µM
not listed: [19] | [20]
inactive: all other assays above

O=C(O)C=C(C(F)(F)F)C(F)(F)F
not listed: [20]
inactive: all other assays above

Cc1cccc(N(C)C)c1
not listed: [20]
inactive: all other assays above

CC(C)=CCCC(C)CCOC(=O)C(C)C (stereo not given)
not listed: [17]
inactive: all other assays above

CCCCCCOC(=O)c1ccccc1O
active: [3] 62.5 µM | [16] 92.5 µM
not listed: [17] | [19] | [20]
inactive: all other assays above

NC(=O)C(F)(F)C(F)(F)C(F)(F)C(F)(F)F
not listed: [20]
inactive: all other assays above

[Co]
active: [3] 13.8 µM | [16] 32.5 µM
inactive: all other assays above

O=P(O)(O)OCCC(F)(F)C(F)(F)C(F)(F)C(F)(F)C(F)(F)C(F)(F)F
active: [13] 70.1 µM | [16] 10.4 µM
not listed: [20]
inactive: all other assays above

O=S(=O)(O)C(F)(F)C(F)(F)C(F)(F)C(F)(F)C(F)(F)C(F)(F)C(F)(F)F
active: [3] 20.3 µM and 19.7 µM | [4] 61.2 µM | [8] 150 µM | [9] 163 µM | [10] 159 µM | [11] 78.9 µM | [13] 148 µM and 81.5 µM | [16] 43.3 µM and 58.7 µM
inactive: [1] | [2] | [4] | [5] | [6] | [7] | [8] | [9] | [10] | [11] | [12] | [14] | [15] | [17] | [18] | [19]

CC/C=C\CCOC(C)=O
active: [3] 70 µM
not listed: [20]
inactive: all other assays above

FC(F)(F)C(F)(F)C(F)(F)N(C(F)(F)C(F)(F)C(F)(F)F)C(F)(F)C(F)(F)C(F)(F)F
inactive: all assays above
